From the supplement of paper PMC11628255, “Interference of metal ions on the bioluminescent signal of firefly, Renilla, and NanoLuc luciferases in high-throughput screening assays” (Frontiers in Chemistry, 2024)
± gives the standard deviation of the averaged measurements.

Tested on: NanoLuc luciferase (NLuc)
Assay: residual bioluminescent signal relative to negative (DMSO) control; higher = less interference (more residual luciferase signal)
Method: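 Purified luciferase (FLuc 10 nM + 10 uM D-luciferin; NLuc 10 pM + 10 uM furimazine; RLuc 50 pM + 2 uM coelenterazine) in 384-well plates; metal salt pre-incubated with enzyme 10 min at RT, substrate added and luminescence read after 10 min. Signal normalised to plate DMSO negative control (% N_VALUE = x/mean neg *100); triplicate wells at 0.01, 1 and 5 mM salt.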

[1] = metal salt concentration 0.01 mM, HEPES conditions (100 mM HEPES, 0.1% BSA, pH 7.5)
[2] = metal salt concentration 0.01 mM, screening conditions (PBS, 0.1% BSA, pH 7.4)
[3] = metal salt concentration 1 mM, HEPES conditions (100 mM HEPES, 0.1% BSA, pH 7.5)
[4] = metal salt concentration 1 mM, screening conditions (PBS, 0.1% BSA, pH 7.4)
[5] = metal salt concentration 5 mM, HEPES conditions (100 mM HEPES, 0.1% BSA, pH 7.5)
[6] = metal salt concentration 5 mM, screening conditions (PBS, 0.1% BSA, pH 7.4)

O=[N+]([O-])[O-].O=[N+]([O-])[O-].[Ca+2] [calcium nitrate]
residual bioluminescent signal [1]: 97.1 ± 2.3%
residual bioluminescent signal [2]: 96.46 ± 0.94%
residual bioluminescent signal [3]: 102 ± 5.5%
residual bioluminescent signal [4]: 97.6 ± 4.1%
residual bioluminescent signal [5]: 109 ± 3.1%
residual bioluminescent signal [6]: 92.6 ± 4.6%

O=[N+]([O-])[O-].O=[N+]([O-])[O-].[Zn+2] [zinc nitrate]
residual bioluminescent signal [1]: 93.6 ± 0.95%
residual bioluminescent signal [2]: 93 ± 6.4%
residual bioluminescent signal [3]: 30.5 ± 4.9%
residual bioluminescent signal [4]: 32.8 ± 4.5%
residual bioluminescent signal [5]: 16.1 ± 1.8%
residual bioluminescent signal [6]: 9.03 ± 2.6%

O=[N+]([O-])[O-].O=[N+]([O-])[O-].[Ni+2] [nickel(II) nitrate]
residual bioluminescent signal [1]: 89 ± 2%
residual bioluminescent signal [2]: 94.5 ± 3.8%
residual bioluminescent signal [3]: 87.6 ± 4.2%
residual bioluminescent signal [4]: 91.4 ± 1.8%
residual bioluminescent signal [5]: 89.9 ± 2.2%
residual bioluminescent signal [6]: 78.1 ± 3.4%

O=[N+]([O-])[O-].O=[N+]([O-])[O-].O=[N+]([O-])[O-].[Ga+3] [gallium(III) nitrate]
residual bioluminescent signal [1]: 96.1 ± 2.9%
residual bioluminescent signal [2]: 99.5 ± 2.3%
residual bioluminescent signal [3]: 70.9 ± 6.9%
residual bioluminescent signal [4]: 83 ± 7.1%
residual bioluminescent signal [5]: 8.8 ± 1.5%
residual bioluminescent signal [6]: 0.649 ± 0.57%

O=[N+]([O-])[O-].[Na+] [sodium nitrate]
residual bioluminescent signal [1]: 89.7 ± 1.5%
residual bioluminescent signal [2]: 96.7 ± 2.3%
residual bioluminescent signal [3]: 91.8 ± 4.2%
residual bioluminescent signal [4]: 93.2 ± 3.3%
residual bioluminescent signal [5]: 102 ± 2.5%
residual bioluminescent signal [6]: 94.1 ± 2.8%

O=[N+]([O-])[O-].[Li+] [lithium nitrate]
residual bioluminescent signal [1]: 93.22 ± 0.49%
residual bioluminescent signal [2]: 96.7 ± 1%
residual bioluminescent signal [3]: 97 ± 3.4%
residual bioluminescent signal [4]: 95.4 ± 4.8%
residual bioluminescent signal [5]: 102 ± 3.7%
residual bioluminescent signal [6]: 97.1 ± 3.3%

O=[N+]([O-])[O-].O=[N+]([O-])[O-].O=[N+]([O-])[O-].[Al+3] [aluminium nitrate]
residual bioluminescent signal [1]: 95.9 ± 2.5%
residual bioluminescent signal [2]: 100 ± 2.5%
residual bioluminescent signal [3]: 68.7 ± 3.2%
residual bioluminescent signal [4]: 89.9 ± 5.7%
residual bioluminescent signal [5]: 107 ± 1.8%
residual bioluminescent signal [6]: 103 ± 4.9%
